Test results taken from PubChem BioAssay (NCI).
Several values for one entry are separate records, joined by “and”; a condition that tells them apart may be missing. Equal values may be shown once. About 83,000 compounds went through this panel and 20% of them were active in at least one assay; those are over-represented in the sample as a whole.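 Method: cells in 96-well plates; compound added at one concentration; 48 h incubation; percent growth measured; values under 10 scored active.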 Activity calls are given as the source filed them.

Tests used:
Experiment in all cases: NCI-60 one-dose screen, 48 h (100 = growth as untreated, 0 = no growth, -100 = all killed)
Settings in all cases: 10 µM unless noted
T-47D breast = system: T-47D breast
BT-549 breast = system: BT-549 breast
MDA-MB-435 melanoma = system: MDA-MB-435 melanoma
SW-620 colon = system: SW-620 colon
MCF7 breast = system: MCF7 breast
HCT-116 colon = system: HCT-116 colon
HCC-2998 colon = system: HCC-2998 colon
KM12 colon = system: KM12 colon
MDA-MB-468 breast = system: MDA-MB-468 breast

Measured: growth

Cc1ccc(NC(=O)N/N=C/c2c[nH]c3ccccc23)c(C)c1
active: MDA-MB-435 melanoma -14.3% | MCF7 breast 7.55% | HCT-116 colon -15.3% | HCC-2998 colon -11.2% | KM12 colon -25.5% | MDA-MB-468 breast 3.12%
inactive: T-47D breast 46.7% | BT-549 breast 17.2% | SW-620 colon 24.8%

O=C(O)CC1S/C(=N/N=C/c2nc3ccccc3s2)NC1=O (centres undefined)
inactive: T-47D breast 85.4% | BT-549 breast 98.2% | MDA-MB-435 melanoma 102% | SW-620 colon 104% | MCF7 breast 60.9% | HCT-116 colon 71.1% | HCC-2998 colon 106% | KM12 colon 90.6% | MDA-MB-468 breast 104%

CC[C@]12C=CCN3CC[C@@]4(c5ccc(OC)cc5N(C)[C@H]4[C@@](O)(C(=O)OC)[C@@H]1OC(=O)CCC[P+](c1ccc(OC)cc1)(c1ccc(OC)cc1)c1ccc(OC)cc1)[C@@H]32
active: T-47D breast -61.4% | BT-549 breast -96.6% | MDA-MB-435 melanoma -76.9% | SW-620 colon -82.4% | MCF7 breast -83% | HCT-116 colon -68.8% | HCC-2998 colon -89.7% | KM12 colon -65.3% | MDA-MB-468 breast -92.1%

O=Cc1cncc(-c2ccc3ncnc(N4CCc5cc(F)c(Cl)cc54)c3c2)c1
active: BT-549 breast -7.41% | MCF7 breast 1.77%
inactive: T-47D breast 23.7% | MDA-MB-435 melanoma 46.2% | SW-620 colon 23.4% | HCT-116 colon 33.7% | HCC-2998 colon 64% | KM12 colon 81.8%

Cc1ccc(-c2cc(C(=O)N=Nc3c(O)[nH]c4ccc(F)cc34)c3ccccc3n2)cc1
inactive: T-47D breast 39.9% | BT-549 breast 39.1% | MDA-MB-435 melanoma 61% | SW-620 colon 19.4% | MCF7 breast 18% | HCT-116 colon 21% | HCC-2998 colon 35.9% | KM12 colon 51.2% | MDA-MB-468 breast 31.1%

COc1ccc(Nc2nnc(-c3c[nH]c4ccccc34)o2)cc1
active: MDA-MB-468 breast -7.14%
inactive: T-47D breast 71.9% | BT-549 breast 77.8% | MDA-MB-435 melanoma 81.9% | SW-620 colon 93% | MCF7 breast 58.6% | HCT-116 colon 92.4% | HCC-2998 colon 108% | KM12 colon 65.3%

CCOC(=O)/C(F)=C/C1CC1C(c1ccccc1)c1ccccc1 (centres undefined)
inactive: T-47D breast 70.7% | BT-549 breast 117% | MDA-MB-435 melanoma 84.8% | SW-620 colon 75.1% | MCF7 breast 80.7% | HCT-116 colon 62% | HCC-2998 colon 102% | KM12 colon 83.5% | MDA-MB-468 breast 36.2%

COc1nc(N)ncc1-c1ccc2ncnc(N3CCc4cc(F)c(Cl)cc43)c2c1
inactive: BT-549 breast 19.9% | MDA-MB-435 melanoma 68.2% | SW-620 colon 34.3% | MCF7 breast 29.8% | HCC-2998 colon 12.2% | KM12 colon 70%
active: T-47D breast -46.3% | HCT-116 colon -8.98% | MDA-MB-468 breast -24.9%

O=C(Nc1ccc(S(=O)(=O)N2CCCCC2)cc1)C(Cl)Cl
inactive: T-47D breast 101% | BT-549 breast 124% | MDA-MB-435 melanoma 109% | SW-620 colon 109% | MCF7 breast 101% | HCT-116 colon 105% | HCC-2998 colon 124% | KM12 colon 104% | MDA-MB-468 breast 118%

O=C(N/N=C/c1c[nH]c2ccccc12)Nc1ccccc1Cl
inactive: T-47D breast 44.9% | SW-620 colon 26.1%
active: BT-549 breast 1.24% | MDA-MB-435 melanoma 2.02% | MCF7 breast 1.71% | HCT-116 colon -12.7% | HCC-2998 colon -22% | KM12 colon -44.2%

Nc1nnc(-c2cncc(Br)c2)c(-c2c[nH]c3ccc(Cl)cc23)n1
inactive: T-47D breast 34.4% | BT-549 breast 95.7% | MDA-MB-435 melanoma 35% | SW-620 colon 82.8% | MCF7 breast 75.1% | HCT-116 colon 73.7% | HCC-2998 colon 88.8% | KM12 colon 74.5% | MDA-MB-468 breast 59.4%

COc1cc(-c2ccc3ncnc(N4CCc5ccc(Cl)cc54)c3c2)cnc1Cl
inactive: MDA-MB-435 melanoma 32.8% | SW-620 colon 17.4% | HCC-2998 colon 28% | KM12 colon 33.2%
active: T-47D breast 8.82% | BT-549 breast 5.89% | MCF7 breast 3.58% | HCT-116 colon 8.7% | MDA-MB-468 breast -16.8%

CN(C)c1nc(NCCNS(=O)(=O)c2ccc(C3=Nc4c(N)nc(N)nc4NC(c4ccc(Cl)cc4)C3)cc2)nc(N2CCOCC2)n1 (centres undefined)
active: MDA-MB-468 breast 6.95%
inactive: T-47D breast 43% | BT-549 breast 35.4% | MDA-MB-435 melanoma 60.1% | SW-620 colon 82.8% | MCF7 breast 22.4% | HCT-116 colon 30.9% | HCC-2998 colon 39.3% | KM12 colon 52.9%

CCOc1ccccc1NC(=O)N/C(N)=N/c1nc2ccccc2s1
active: MDA-MB-435 melanoma -21.6% | HCT-116 colon -5.6% | KM12 colon -0.458% | MDA-MB-468 breast -11.4%
inactive: T-47D breast 41.5% | BT-549 breast 23.1% | SW-620 colon 25.5% | MCF7 breast 11% | HCC-2998 colon 13.1%

CC1=C(C(=O)OCc2ccccc2)C(c2ccc(N(C)C)cc2)n2c(nc3ccccc32)N1 (centres undefined)
inactive: T-47D breast 84.6% | BT-549 breast 82.8% | MDA-MB-435 melanoma 29.4% | SW-620 colon 103% | MCF7 breast 65.2% | HCT-116 colon 87.7% | HCC-2998 colon 90.8% | KM12 colon 73.4% | MDA-MB-468 breast 69.8%

O=C1Nc2ccccc2/C1=C\c1ccc(OCC(=O)c2ccc(Br)cc2)cc1
inactive: T-47D breast 46.9% | BT-549 breast 56.6% | MDA-MB-435 melanoma 70.5% | SW-620 colon 78.1% | MCF7 breast 27.4% | HCT-116 colon 55.4% | HCC-2998 colon 85.1% | KM12 colon 77.3%

Cc1nn(-c2ccccc2)c2nc(C)n(C(=O)N/N=C/c3cccc([N+](=O)[O-])c3)c(=O)c12
inactive: T-47D breast 91.4% | BT-549 breast 155% | MDA-MB-435 melanoma 96.5% | SW-620 colon 103% | MCF7 breast 77.1% | HCT-116 colon 87.5% | HCC-2998 colon 113% | KM12 colon 100% | MDA-MB-468 breast 73.1%

CCCCCCCCc1ccc(C(=O)Nc2ccc(C)c(OP(=O)(O)O)c2)cc1
inactive: T-47D breast 90% | BT-549 breast 88.9% | MDA-MB-435 melanoma 102% | SW-620 colon 103% | MCF7 breast 88.3% | HCT-116 colon 106% | HCC-2998 colon 125% | KM12 colon 95.5% | MDA-MB-468 breast 104%

Nc1cc2ccccc2c(=O)n1NC(=O)c1ccc(Br)cc1
active: MDA-MB-468 breast -54.9%
inactive: T-47D breast 94.8% | BT-549 breast 136% | MDA-MB-435 melanoma 103% | SW-620 colon 98.4% | MCF7 breast 74.6% | HCT-116 colon 95.1% | HCC-2998 colon 97.5% | KM12 colon 92.7%

COc1cc(/C=C/C(=O)c2cnn(-c3cc(=O)[nH]c4ccc(Br)cc34)c2C)cc(OC)c1OC
active: T-47D breast -47.3% | BT-549 breast -44.7% | MDA-MB-435 melanoma 0.423% | SW-620 colon -67.4% | MCF7 breast -46% | HCT-116 colon -68.9% | HCC-2998 colon -96.8% | KM12 colon -42.6% | MDA-MB-468 breast -80.6%

Nc1nn2c(-c3cc4cc(Br)ccc4oc3=O)ccnc2c1N=Nc1ccccc1
active: BT-549 breast -45.3% | HCT-116 colon 3.34%
inactive: T-47D breast 29.6% | MDA-MB-435 melanoma 71.2% | SW-620 colon 50.7% | MCF7 breast 20% | HCC-2998 colon 30.2% | KM12 colon 26.1% | MDA-MB-468 breast 46.2%

CN1C(=O)C2(C(C#N)=C(c3ccc(Cl)cc3)Nc3c2c(-c2ccccc2)nn3-c2ccccc2)c2ccccc21 (centres undefined)
inactive: T-47D breast 84.6% | BT-549 breast 93.8% | MDA-MB-435 melanoma 97.1% | SW-620 colon 106% | MCF7 breast 73.8% | HCT-116 colon 73.8% | HCC-2998 colon 87% | KM12 colon 94.9% | MDA-MB-468 breast 95.4%

O=C1Nc2ccc(F)cc2/C1=C/C(=O)c1cc2ccccc2oc1=O
inactive: T-47D breast 93.4% | BT-549 breast 116% | MDA-MB-435 melanoma 103% | SW-620 colon 20.9% | MCF7 breast 69.4% | HCT-116 colon 88.7% | HCC-2998 colon 121% | KM12 colon 101% | MDA-MB-468 breast 22.3%

O=C(Nc1ccc(F)cc1)Nc1nc2ccc([N+](=O)[O-])cc2s1
inactive: HCC-2998 colon 11.8%
active: T-47D breast -18.1% | BT-549 breast -53.2% | MDA-MB-435 melanoma 0.0184% | SW-620 colon 7.92% | MCF7 breast 1.6% | HCT-116 colon 1.02% | KM12 colon 9.04% | MDA-MB-468 breast -23.4%

COc1c(F)ccc(C(=O)Nc2ccc3nc(NC(=O)C4CCCN(S(=O)(=O)c5ccc(C(C)(C)C)cc5)C4)sc3c2)c1F (centres undefined)
inactive: T-47D breast 42.5% | BT-549 breast 60.4% | MDA-MB-435 melanoma 76.7% | SW-620 colon 88.5% | MCF7 breast 41.5% | HCT-116 colon 58.3% | HCC-2998 colon 84.8% | KM12 colon 68.4% | MDA-MB-468 breast 86.7%

Nc1cccc(-n2c(COc3ccc(I)cc3)nc3ccccc32)c1
inactive: T-47D breast 54.6% and 99.2% | BT-549 breast 92.6% and 99.7% | MDA-MB-435 melanoma 95.9% and 99.7% | SW-620 colon 86.3% and 104% | MCF7 breast 67.9% and 98.9% | HCT-116 colon 76% and 102% | HCC-2998 colon 118% and 113% | KM12 colon 87.9% and 99.6% | MDA-MB-468 breast 72.2% and 102%

O=[N+]([O-])c1cccc(-c2nnc3c(/C=C/c4ccc(F)cc4)nc4ccccc4n23)c1
inactive: T-47D breast 74.3% | BT-549 breast 87.5% | MDA-MB-435 melanoma 102% | SW-620 colon 96.1% | MCF7 breast 28.4% | HCT-116 colon 81.1% | HCC-2998 colon 105% | KM12 colon 97.6%
active: MDA-MB-468 breast 0.494%

Cc1nn(-c2ccccc2)c2ncn(CC(=O)N/N=C/c3ccccc3O)c(=O)c12
inactive: T-47D breast 22.9% | BT-549 breast 56.5% | MDA-MB-435 melanoma 64.1% | SW-620 colon 43.5% | MCF7 breast 16.3% | HCT-116 colon 18.5% | HCC-2998 colon 36.2% | KM12 colon 25.8% | MDA-MB-468 breast 10.9%
